# Reference: PMC7862700, “An all-to-all approach to the identification of sequence-specific readers for epigenetic DNA modifications on cytosine”
# What was measured:
# Test in all cases: DAPPL (digital affinity profiling via proximity ligation, sequencing); 10 mM Tris-HCl pH 7.5, 50 mM NaCl, 1 mM DTT, 4% glycerol, room temperature, 30 min; GST-TFs on glutathione beads, 16-mer random dsDNA library, 0.1% formaldehyde crosslink after washing; high values mean tight binding
# FEV = target: T1, FEV (Homo sapiens, UniProt Q99581 1-238); conditions: protein: recombinant; tags: N-terminal GST; dsDNA, one strand shown
# T1 sequence: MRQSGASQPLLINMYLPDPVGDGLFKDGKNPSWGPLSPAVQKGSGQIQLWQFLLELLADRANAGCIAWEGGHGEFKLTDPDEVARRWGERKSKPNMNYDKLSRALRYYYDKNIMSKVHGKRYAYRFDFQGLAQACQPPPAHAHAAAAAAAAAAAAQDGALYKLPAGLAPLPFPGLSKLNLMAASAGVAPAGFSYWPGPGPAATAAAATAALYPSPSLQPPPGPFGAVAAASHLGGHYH
# Summary of the method: (§1)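 After expression in yeast as GST fusions, human transcription factors were bound to glutathione beads, DNA-barcoded and mixed with a tag-only sample. The pools were incubated with 200 nmole of a 16-mer random double-stranded DNA library in Tris/NaCl/DTT/glycerol buffer (30 min, room temperature), washed and crosslinked with 0.1% formaldehyde. Proximity ligation with BsaI/T4 ligase ran for 1 h at 37 °C, before PCR amplification and sequencing on an Illumina NextSeq500. Binding signal is a hexamer's read frequency for a factor divided by its frequency for the tag-only sample.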
# ETV5 = ETV5 (Homo sapiens, UniProt P41161 1-510); conditions: protein: recombinant; tags: N-terminal GST; dsDNA, one strand shown
# Summary of the method: as §1
# HSF1 = HSF1 (Homo sapiens, UniProt Q00613 1-529); conditions: protein: recombinant; tags: N-terminal GST; chain copies: 3; dsDNA, one strand shown
# Summary of the method: as §1
# SPIC = target: T2, SPIC (Homo sapiens, UniProt Q8N5J4 1-248); conditions: protein: recombinant; tags: N-terminal GST; dsDNA, one strand shown
# T2 sequence: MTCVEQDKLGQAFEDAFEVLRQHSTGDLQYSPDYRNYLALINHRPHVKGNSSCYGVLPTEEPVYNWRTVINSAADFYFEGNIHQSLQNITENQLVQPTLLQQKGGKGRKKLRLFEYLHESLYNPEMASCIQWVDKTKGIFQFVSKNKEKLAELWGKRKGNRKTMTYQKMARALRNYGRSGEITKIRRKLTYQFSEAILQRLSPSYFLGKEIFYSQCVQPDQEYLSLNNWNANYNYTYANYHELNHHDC
# Summary of the method: as §1
# ELF4 = ELF4 (Homo sapiens, UniProt Q99607 1-663); conditions: protein: recombinant; tags: N-terminal GST; dsDNA, one strand shown
# Summary of the method: as §1
# ELK4 = target: T3, ELK4 (Homo sapiens, UniProt P28324-2 1-405); conditions: protein: recombinant; tags: N-terminal GST; dsDNA, one strand shown
# T3 sequence: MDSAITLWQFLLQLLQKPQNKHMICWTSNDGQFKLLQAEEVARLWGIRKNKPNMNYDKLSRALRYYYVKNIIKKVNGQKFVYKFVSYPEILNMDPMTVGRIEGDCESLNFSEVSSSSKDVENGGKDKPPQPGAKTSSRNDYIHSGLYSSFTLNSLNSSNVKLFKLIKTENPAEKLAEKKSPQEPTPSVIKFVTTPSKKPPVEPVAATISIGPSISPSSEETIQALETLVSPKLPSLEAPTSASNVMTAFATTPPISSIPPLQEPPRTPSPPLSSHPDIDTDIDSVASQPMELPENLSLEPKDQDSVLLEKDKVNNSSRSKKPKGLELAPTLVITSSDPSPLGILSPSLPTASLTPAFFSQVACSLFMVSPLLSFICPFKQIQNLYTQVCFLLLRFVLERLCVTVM
# Summary of the method: as §1
# ETV2 = target: T4, ETV2 (Homo sapiens, UniProt O00321 1-342); conditions: protein: recombinant; tags: N-terminal GST; dsDNA, one strand shown
# T4 sequence: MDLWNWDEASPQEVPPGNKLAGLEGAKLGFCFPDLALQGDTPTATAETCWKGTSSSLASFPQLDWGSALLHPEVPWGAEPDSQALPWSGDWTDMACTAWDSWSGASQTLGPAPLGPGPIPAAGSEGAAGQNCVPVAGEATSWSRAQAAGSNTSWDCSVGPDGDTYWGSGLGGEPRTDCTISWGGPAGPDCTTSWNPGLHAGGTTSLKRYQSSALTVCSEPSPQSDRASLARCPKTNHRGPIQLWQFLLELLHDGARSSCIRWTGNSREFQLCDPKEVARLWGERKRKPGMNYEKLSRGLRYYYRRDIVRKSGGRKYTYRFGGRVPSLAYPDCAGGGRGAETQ
# Summary of the method: as §1
# ELF3 = target: T5, ELF3 (Homo sapiens, UniProt P78545 1-371); conditions: protein: recombinant; tags: N-terminal GST; dsDNA, one strand shown
# T5 sequence: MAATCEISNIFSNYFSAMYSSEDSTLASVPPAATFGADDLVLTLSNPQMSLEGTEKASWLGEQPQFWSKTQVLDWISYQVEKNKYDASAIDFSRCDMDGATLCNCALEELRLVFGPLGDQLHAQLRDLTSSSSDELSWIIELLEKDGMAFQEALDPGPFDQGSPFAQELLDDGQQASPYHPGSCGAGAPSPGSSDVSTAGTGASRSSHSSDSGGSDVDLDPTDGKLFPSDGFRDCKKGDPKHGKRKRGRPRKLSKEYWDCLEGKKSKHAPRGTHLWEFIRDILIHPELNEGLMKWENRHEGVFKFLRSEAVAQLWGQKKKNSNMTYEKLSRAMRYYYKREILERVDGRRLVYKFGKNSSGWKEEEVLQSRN
# Summary of the method: as §1
# CRX = CRX (Homo sapiens, UniProt O43186 1-299); conditions: protein: recombinant; tags: N-terminal GST; dsDNA, one strand shown
# Summary of the method: as §1
# ETV1 = ETV1 (Homo sapiens, UniProt P50549 1-477); conditions: protein: recombinant; tags: N-terminal GST; dsDNA, one strand shown
# Summary of the method: as §1
# ERF = target: T6, ERF (Homo sapiens, UniProt P50548 1-548); conditions: protein: recombinant; tags: N-terminal GST; dsDNA, one strand shown
# T6 sequence: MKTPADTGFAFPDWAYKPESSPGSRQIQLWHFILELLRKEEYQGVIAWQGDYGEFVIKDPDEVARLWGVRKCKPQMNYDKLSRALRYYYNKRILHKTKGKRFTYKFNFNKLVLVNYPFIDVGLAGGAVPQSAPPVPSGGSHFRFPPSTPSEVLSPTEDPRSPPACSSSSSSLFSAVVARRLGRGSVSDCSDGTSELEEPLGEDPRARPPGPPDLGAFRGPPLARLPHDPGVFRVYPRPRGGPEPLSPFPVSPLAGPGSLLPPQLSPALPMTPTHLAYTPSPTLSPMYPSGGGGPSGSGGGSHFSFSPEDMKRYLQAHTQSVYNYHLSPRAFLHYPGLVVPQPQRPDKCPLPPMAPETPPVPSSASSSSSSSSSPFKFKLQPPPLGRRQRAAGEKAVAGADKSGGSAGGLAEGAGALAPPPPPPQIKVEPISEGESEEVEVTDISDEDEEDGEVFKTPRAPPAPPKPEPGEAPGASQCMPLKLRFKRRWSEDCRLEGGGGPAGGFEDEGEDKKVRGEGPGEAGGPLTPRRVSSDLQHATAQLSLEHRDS
# Summary of the method: as §1
# ETV3L = target: T7, ETV3L (Homo sapiens, UniProt Q6ZN32 1-361); conditions: protein: recombinant; tags: N-terminal GST; dsDNA, one strand shown
# T7 sequence: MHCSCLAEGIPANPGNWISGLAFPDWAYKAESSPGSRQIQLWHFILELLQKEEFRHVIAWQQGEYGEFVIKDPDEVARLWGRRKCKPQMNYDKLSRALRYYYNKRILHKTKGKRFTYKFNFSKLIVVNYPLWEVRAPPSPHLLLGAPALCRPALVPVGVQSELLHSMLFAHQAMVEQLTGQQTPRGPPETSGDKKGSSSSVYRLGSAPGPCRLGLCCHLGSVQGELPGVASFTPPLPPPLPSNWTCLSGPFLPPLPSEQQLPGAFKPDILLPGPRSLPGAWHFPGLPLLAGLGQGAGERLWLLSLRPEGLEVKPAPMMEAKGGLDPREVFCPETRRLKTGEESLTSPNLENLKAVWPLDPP
# Summary of the method: as §1
# ETS2 = target: T8, ETS2 (Homo sapiens, UniProt P15036 1-469); conditions: protein: recombinant; tags: N-terminal GST; dsDNA, one strand shown
# T8 sequence: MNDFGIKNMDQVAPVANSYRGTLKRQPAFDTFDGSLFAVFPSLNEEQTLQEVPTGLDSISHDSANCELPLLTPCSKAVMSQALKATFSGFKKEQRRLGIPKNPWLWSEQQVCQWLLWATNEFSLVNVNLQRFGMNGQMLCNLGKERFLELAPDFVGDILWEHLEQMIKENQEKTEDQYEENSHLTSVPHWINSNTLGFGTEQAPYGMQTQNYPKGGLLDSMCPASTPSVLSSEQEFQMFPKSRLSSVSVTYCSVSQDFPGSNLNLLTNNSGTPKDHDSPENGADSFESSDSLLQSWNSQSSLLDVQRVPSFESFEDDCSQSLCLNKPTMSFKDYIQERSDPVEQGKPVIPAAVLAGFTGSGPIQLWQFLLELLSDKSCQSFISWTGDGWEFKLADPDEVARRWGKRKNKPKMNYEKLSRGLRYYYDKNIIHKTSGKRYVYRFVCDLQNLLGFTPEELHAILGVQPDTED
# Summary of the method: as §1
# SPDEF = target: T9, SPDEF (Homo sapiens, UniProt O95238 1-335); conditions: protein: recombinant; tags: N-terminal GST; dsDNA, one strand shown
# T9 sequence: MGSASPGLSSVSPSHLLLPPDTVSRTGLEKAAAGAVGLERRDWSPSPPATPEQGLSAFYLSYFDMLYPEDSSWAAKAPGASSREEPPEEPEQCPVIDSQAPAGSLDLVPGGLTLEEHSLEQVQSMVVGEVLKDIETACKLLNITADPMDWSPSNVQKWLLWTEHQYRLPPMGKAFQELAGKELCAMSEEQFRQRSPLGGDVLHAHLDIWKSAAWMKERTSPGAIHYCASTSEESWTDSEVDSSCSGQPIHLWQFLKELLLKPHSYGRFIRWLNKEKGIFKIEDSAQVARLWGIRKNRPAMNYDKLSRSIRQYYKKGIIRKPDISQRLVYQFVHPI
# Summary of the method: as §1
# ETV7 = target: T10, ETV7 (Homo sapiens, UniProt Q9Y603 1-341); conditions: protein: recombinant; tags: N-terminal GST; dsDNA, one strand shown
# T10 sequence: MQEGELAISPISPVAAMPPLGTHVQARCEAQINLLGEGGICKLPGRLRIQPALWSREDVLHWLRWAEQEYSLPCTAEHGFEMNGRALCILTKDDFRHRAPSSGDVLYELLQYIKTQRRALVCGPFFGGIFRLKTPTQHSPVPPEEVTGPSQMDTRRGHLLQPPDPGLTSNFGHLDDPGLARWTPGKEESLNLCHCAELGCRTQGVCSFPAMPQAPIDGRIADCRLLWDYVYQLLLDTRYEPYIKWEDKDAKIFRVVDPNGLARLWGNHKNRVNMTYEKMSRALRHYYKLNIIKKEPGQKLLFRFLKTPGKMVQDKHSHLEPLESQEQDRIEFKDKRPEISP
# Summary of the method: as §1
# ELF5 = target: T11, ELF5 (Homo sapiens, UniProt Q9UKW6-2 1-255); conditions: protein: recombinant; tags: N-terminal GST; dsDNA, one strand shown
# T11 sequence: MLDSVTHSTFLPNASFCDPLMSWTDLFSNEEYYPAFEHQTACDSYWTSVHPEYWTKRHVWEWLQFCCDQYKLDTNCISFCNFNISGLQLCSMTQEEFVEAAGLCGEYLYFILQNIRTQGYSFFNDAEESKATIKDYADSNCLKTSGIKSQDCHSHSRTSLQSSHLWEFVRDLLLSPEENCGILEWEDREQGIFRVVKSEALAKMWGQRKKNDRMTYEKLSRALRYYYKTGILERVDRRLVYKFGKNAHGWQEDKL
# Summary of the method: as §1
# ETV3 = target: T12, ETV3 (Homo sapiens, UniProt P41162-2 1-143); conditions: protein: recombinant; tags: N-terminal GST; dsDNA, one strand shown
# T12 sequence: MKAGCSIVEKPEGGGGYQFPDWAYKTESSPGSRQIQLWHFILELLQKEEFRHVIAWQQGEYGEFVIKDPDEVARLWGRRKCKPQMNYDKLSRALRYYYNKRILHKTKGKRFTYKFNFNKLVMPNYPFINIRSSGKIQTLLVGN
# Summary of the method: as §1
# ETV6 = ETV6 (Homo sapiens, UniProt P41212 1-452); conditions: protein: recombinant; tags: N-terminal GST; dsDNA, one strand shown
# Summary of the method: as §1
# ELF4, sequence (Q99607 whole entry): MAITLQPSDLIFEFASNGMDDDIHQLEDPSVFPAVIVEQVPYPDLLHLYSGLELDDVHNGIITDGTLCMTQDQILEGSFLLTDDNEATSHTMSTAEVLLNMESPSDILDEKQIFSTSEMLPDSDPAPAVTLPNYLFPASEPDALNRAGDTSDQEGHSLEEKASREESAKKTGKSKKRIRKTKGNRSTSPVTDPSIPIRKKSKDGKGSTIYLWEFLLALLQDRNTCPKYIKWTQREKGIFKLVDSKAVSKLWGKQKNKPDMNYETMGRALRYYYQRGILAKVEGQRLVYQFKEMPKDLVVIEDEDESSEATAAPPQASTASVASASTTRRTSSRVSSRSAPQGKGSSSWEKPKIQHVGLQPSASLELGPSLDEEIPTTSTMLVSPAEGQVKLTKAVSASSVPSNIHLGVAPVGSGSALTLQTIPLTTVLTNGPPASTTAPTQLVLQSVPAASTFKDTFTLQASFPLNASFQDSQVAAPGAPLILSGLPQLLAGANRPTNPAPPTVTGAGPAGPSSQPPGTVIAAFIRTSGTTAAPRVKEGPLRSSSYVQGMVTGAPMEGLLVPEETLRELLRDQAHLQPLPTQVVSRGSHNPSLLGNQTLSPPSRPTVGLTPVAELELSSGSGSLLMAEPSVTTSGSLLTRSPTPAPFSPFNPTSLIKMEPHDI
# ETV5, sequence (P41161 whole entry): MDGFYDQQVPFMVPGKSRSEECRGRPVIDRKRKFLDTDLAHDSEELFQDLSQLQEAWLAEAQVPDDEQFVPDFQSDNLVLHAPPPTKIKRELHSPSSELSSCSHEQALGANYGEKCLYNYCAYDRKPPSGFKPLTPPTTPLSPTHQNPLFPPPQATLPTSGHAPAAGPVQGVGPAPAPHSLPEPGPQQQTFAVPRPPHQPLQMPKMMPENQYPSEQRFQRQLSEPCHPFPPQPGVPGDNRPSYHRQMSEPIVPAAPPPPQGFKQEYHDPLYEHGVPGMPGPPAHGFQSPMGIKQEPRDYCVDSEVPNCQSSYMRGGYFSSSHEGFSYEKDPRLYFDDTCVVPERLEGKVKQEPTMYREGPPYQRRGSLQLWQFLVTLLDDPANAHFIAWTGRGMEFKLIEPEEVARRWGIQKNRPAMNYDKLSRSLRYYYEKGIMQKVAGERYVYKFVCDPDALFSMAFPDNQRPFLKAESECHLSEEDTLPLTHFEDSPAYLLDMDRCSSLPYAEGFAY
# ETV6, sequence (P41212 whole entry): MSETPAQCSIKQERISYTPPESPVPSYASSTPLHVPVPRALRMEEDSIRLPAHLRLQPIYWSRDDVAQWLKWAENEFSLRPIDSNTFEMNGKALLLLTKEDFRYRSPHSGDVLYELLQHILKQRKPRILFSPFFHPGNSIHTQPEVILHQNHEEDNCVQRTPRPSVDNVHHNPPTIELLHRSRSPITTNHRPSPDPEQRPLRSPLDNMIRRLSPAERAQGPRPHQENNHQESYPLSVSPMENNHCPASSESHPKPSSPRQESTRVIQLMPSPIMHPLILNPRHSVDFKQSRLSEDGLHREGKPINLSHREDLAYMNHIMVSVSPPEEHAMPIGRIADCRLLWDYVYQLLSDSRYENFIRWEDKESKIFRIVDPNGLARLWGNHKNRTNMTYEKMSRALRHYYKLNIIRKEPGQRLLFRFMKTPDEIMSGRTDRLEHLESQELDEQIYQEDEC
# HSF1, sequence (Q00613 whole entry): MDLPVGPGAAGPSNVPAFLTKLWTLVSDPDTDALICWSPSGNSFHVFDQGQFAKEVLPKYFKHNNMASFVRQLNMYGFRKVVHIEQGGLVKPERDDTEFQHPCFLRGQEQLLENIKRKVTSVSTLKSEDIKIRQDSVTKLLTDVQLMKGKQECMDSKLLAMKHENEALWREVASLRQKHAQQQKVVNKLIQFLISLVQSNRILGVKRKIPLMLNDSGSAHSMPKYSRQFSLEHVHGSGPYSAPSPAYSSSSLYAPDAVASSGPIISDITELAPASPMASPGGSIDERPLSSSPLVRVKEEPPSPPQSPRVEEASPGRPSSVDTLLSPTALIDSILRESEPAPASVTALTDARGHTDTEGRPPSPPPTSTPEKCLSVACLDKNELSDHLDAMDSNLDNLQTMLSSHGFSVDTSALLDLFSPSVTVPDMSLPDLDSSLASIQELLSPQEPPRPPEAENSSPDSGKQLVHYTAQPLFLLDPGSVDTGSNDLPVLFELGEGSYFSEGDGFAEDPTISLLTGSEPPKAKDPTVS
# CRX, sequence (O43186 whole entry): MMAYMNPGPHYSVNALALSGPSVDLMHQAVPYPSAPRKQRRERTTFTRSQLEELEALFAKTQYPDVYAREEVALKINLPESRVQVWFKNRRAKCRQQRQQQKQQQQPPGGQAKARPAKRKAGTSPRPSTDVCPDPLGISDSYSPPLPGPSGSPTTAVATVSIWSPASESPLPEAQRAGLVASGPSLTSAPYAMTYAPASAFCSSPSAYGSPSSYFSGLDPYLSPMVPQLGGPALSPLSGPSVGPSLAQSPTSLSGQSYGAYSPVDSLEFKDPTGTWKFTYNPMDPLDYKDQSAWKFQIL
# ETV1, sequence (P50549 whole entry): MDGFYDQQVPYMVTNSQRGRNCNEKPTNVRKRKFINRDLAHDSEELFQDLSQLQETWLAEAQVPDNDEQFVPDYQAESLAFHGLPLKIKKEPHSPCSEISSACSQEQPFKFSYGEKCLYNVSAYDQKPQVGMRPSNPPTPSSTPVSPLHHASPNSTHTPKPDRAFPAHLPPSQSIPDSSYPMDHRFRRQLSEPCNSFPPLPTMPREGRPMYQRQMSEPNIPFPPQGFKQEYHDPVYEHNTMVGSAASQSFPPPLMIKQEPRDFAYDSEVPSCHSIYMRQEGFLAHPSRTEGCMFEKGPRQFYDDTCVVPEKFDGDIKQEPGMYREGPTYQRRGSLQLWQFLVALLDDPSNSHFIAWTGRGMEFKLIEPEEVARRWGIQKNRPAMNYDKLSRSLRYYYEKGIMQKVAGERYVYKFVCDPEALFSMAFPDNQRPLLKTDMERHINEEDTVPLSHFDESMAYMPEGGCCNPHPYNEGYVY
sequence,measurement,setting,value
AAACGC,binding signal,FEV,"1.21 fold enrichment (6-mer frequency, TF over GST control)"
same,binding signal,ETV5,"1.28 fold enrichment (6-mer frequency, TF over GST control)"
same,binding signal,HSF1,"1.05 fold enrichment (6-mer frequency, TF over GST control)"
same,binding signal,SPIC,"1.29 fold enrichment (6-mer frequency, TF over GST control)"
same,binding signal,ELF4,"1.2 fold enrichment (6-mer frequency, TF over GST control)"
same,binding signal,ELK4,"1.27 fold enrichment (6-mer frequency, TF over GST control)"
same,binding signal,ETV2,"1.38 fold enrichment (6-mer frequency, TF over GST control)"
same,binding signal,ELF3,"1.21 fold enrichment (6-mer frequency, TF over GST control)"
same,binding signal,CRX,"1.04 fold enrichment (6-mer frequency, TF over GST control)"
same,binding signal,ETV1,"1.31 fold enrichment (6-mer frequency, TF over GST control)"
same,binding signal,ERF,"1.24 fold enrichment (6-mer frequency, TF over GST control)"
same,binding signal,ETV3L,"1.18 fold enrichment (6-mer frequency, TF over GST control)"
same,binding signal,ETS2,"1.22 fold enrichment (6-mer frequency, TF over GST control)"
same,binding signal,SPDEF,"1.24 fold enrichment (6-mer frequency, TF over GST control)"
same,binding signal,ETV7,"1.17 fold enrichment (6-mer frequency, TF over GST control)"
same,binding signal,ELF5,"1.33 fold enrichment (6-mer frequency, TF over GST control)"
same,binding signal,ETV3,"1.3 fold enrichment (6-mer frequency, TF over GST control)"
same,binding signal,ETV6,"1.35 fold enrichment (6-mer frequency, TF over GST control)"
